Bioassay records from PubChem BioAssay.
This is a sample that favours compounds with a hit; in the whole collection about 7.4% have one here.
ELG1 genotoxic – qHTS screen for small molecules that induce genotoxicity in human embryonic kidney (HEK293T) cells expressing luciferase-tagged ELG1. AID 504466, 2011. Potency, µM (top dose mostly 46 µM), without a hit: at the top dose activity change, positive = activation, hits mostly activators. 330,000 compounds, 1.3% hits. HEK293T ELG1-luciferase reporter, luminescence, 16 h; note: % of control where 0% means no effect; nearly all actives have a fitted effect of over 60% in size
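Genotoxic stress is detected as increased luminescence from luciferase-tagged ELG1 in HEK293T cells, measured with ONE-Glo after a 16 hr treatment at 37 °C.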
SMN2 splice up – qHTS Assay for Enhancers of SMN2 Splice Variant Expression | HEK293 SMN2-luciferase splicing reporter, luminescence, 30-36 h | AID 1458, 2008 | Potency, µM (titrated, usually from 46.1 µM), for inactives: at the top dose activity change, positive = activation, actives largely listed as activators | 210,000 compounds, 2.8% hits; note: % of control where 0% means no effect; nearly all actives have a fitted effect of over 55% in size
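HEK293 cells carry an SMN2 […]–luciferase reporter in which exon 7 inclusion puts luciferase in frame. Cells were plated 10-12 h before compound addition, then incubated 30-36 h at 37C. ONE-Glo luminescence was read; sodium butyrate at 4.5 mM final served as control.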
FLuc modulator – qHTS profiling assay for firefly luciferase inhibitor/activator using purifed enzyme and Km concentrations of substrates (counterscreen for miR-21 project); Luciferin 4-monooxygenase (Photinus pyralis), P08659; purified FLuc, Km substrates, luminescence inhibition; Potency, µM (doses to about 57.5 µM), for the others: at the top dose activity change, negative = inhibition, hits mostly inhibitors; 360,000 compounds, 6.9% hits; AID 588342, 2011;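 note: plate controls were vehicle for no effect and reference inhibitor for full effect; nearly all actives have a fitted effect of over 55% in size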
Target sequence (P08659 whole entry, looked up): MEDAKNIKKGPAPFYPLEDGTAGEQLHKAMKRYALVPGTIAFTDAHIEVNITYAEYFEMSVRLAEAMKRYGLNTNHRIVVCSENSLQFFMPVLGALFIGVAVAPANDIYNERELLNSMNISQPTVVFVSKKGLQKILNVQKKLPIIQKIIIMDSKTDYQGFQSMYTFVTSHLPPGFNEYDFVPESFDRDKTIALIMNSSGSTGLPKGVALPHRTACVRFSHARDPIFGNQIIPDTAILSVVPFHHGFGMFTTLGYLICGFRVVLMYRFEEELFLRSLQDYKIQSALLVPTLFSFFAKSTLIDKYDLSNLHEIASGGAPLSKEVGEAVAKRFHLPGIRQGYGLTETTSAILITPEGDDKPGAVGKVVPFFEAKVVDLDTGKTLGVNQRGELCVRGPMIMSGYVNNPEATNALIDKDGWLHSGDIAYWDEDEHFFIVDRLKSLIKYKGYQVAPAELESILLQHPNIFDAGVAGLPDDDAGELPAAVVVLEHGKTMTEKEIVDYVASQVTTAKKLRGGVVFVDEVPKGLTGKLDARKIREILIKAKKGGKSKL
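Purified P. pyralis luciferase (10nM final) with 10uM D-luciferin and 10uM ATP (Km levels) in 50mM Tris acetate pH 7.5, 10mM Mg acetate, 0.01% Tween-20, 0.05% BSA; qHTS 6-point titration, ~60 µM downward; luminescence read.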
Rab9 promoter act – qHTS Assay for Rab9 Promoter Activators; Huh7 Rab9 promoter-luciferase reporter, luminescence, 24 h; Potency, µM (titrated, usually from 9.22 µM), without a hit: at the top dose activation, negative = inhibition, most hits filed as activators; 320,000 compounds, 2.8% hits; AID 485297, 2010; note: % of control where 0% means no effect; nearly all actives have a fitted effect of over 60% in size
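Luminescence read-out: Huh7 cells stably expressing Rab9-luciferase, treated 24 h with compound at 37 °C, then lysed with luciferase reagent for 10 min at ambient before reading.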
NPC1 promoter act – qHTS Assay for NPC1 Promoter Activators; Huh7 NPC1 promoter luciferase reporter, 24 h; Potency, µM (doses to about 9.22 µM), for the others: top-dose activation, actives largely listed as activators; 320,000 compounds, 2.4% hits; note: % of control where 0% means no effect; nearly all actives have a fitted effect of over 60% in size
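Luminescence from an NPC1 promoter-driven luciferase reporter in stably transfected Huh7 cells was measured after 24 h compound treatment at 37 °C, followed by 10 min ambient incubation with luciferase detection reagent.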
An asterisk follows results filed as active; ? = inconclusive; · = no result shown; [ ] = another dose, or the depositor's remark. Calls come from the whole dose curve; as a rule, active = well fitted curve in the direction sought with a large enough effect; inconclusive = small, poorly fitted or top-dose-only effect, or another doubt; inactive = no such curve, though single readings can be large; an effect the other way counts as inactive or inconclusive. Potency is the fitted concentration of half-maximal effect.

SMILES	ELG1 genotoxic	SMN2 splice up	FLuc modulator	Rab9 promoter act	NPC1 promoter act
O=C(Nc1ccc(NC(=O)c2cccs2)cc1)c1ccc2c(c1)OCO2	?	·	2%	-9%	-9%
C/C(=N\NC(=O)c1ccccc1[N+](=O)[O-])c1ccc(Br)s1	3%	0%	1%	-3%	-2%
CC(C)(C)n1cnc2cc(NC(=O)c3ccccc3)ccc21	5.2µM*	·	6µM*	1.4µM*	1.4µM*
Nc1nc(SCC(=O)Nc2ccc(OCc3ccccc3)cc2)n[nH]1	3%	·	?	?	?
O=C(COc1ccccc1Cl)c1ccc2c(c1)CCCC2	?	14µM*	11µM*	3.5µM*	?
Cc1ccc(-c2ccc(/C=C(\C#N)C(N)=S)n2C)cc1	16%	·	4.8µM*	?	?
c1coc(C2Nc3cccc4cccc(c34)N2)c1	-3%	17%	27µM*	18%	8%
O=C(CNC(=O)c1ccccc1F)Nc1ccc2c(c1)CCC2	?	·	-19%	?	?
Cc1cc(C)c2oc(-c3cc(NC(=O)Cc4ccccc4)ccc3Cl)nc2c1	·	-2%	-3%	·	·
O=C(CCl)N(C/C=C/c1ccccc1)c1ccc2c(c1)OCCO2	11%	-16%	24µM*	-45%	-38%
CCC(=O)n1nc(-c2ccc(OC)cc2)nc1SC	?	?	19µM*	?	27%
CCc1ccc(CNC(=O)c2ccc3c(c2)nc2n3CCCCC2)cc1	·	·	13µM*	·	·
CCc1ccc(S(=O)(=O)c2nnn3c2nc(NC2CCCC2)c2sccc23)cc1	·	·	2%	·	·
O=C(Nc1cccc(-c2nc3cccnc3s2)c1)c1ccco1	1%	-1%	11µM*	8%	16%
Cc1ccc(-c2csc(NC(=O)C3=NN(c4ccccc4)C(=O)CC3)n2)cc1	-13%	-52%	8.5µM*	-29%	-7%
O=C(Nc1ccc2nc(-c3ccccc3)oc2c1)c1ccco1	?	?	21µM*	3.2µM*	?
Clc1ccc(-n2cc(COCc3ccccc3)nn2)cc1	?	13µM*	1.9µM*	0.89µM*	0.89µM*
O=C(Nc1cccc(NC(=O)c2ccc3c(c2)OCO3)c1)c1ccccc1	-2%	11%	?	1%	7%
COc1cc([N+](=O)[O-])ccc1NC(=O)COC(=O)C=C(C)C	0%	10%	3%	3%	0%
CC(C)c1ccc(Nc2ncnc3onc(-c4ccc(F)cc4)c23)cc1	·	·	-9%	·	·
Cc1csc(NC(=O)CCc2c(C)nc3cc(-c4cccc(F)c4)nn3c2C)n1	-11%	-44%	6%	-7%	0%
CC(C)(C)NC(=O)c1ccccc1-c1nc2ccccc2s1	-3%	·	-4%	-5%	-3%
O=C(CSc1ccc(-c2ccco2)nn1)c1ccccc1	13%	18%	27µM*	?	16%
O=S(=O)(c1cc(-c2nc3ccccc3s2)ccc1Cl)N1CCOCC1	-5%	-22%	-9%	1%	-5%
COc1ccc(NC(=O)n2ncc3cc(Cl)ccc32)cc1OC	?	·	?	3.5µM*	?
SMILES	ELG1 genotoxic	SMN2 splice up	FLuc modulator	Rab9 promoter act	NPC1 promoter act
COc1cc(SC)ccc1C(=O)Nc1ccccc1C#N	9.2µM*	13µM*	?	3%	-1%
C(=N\NC1=Nc2cccc3cccc1c23)/c1cccnc1	?	11µM*	4.8µM*	2.5µM*	3.5µM*
COc1cccc(NC(=O)Cc2ccc3ccccc3c2)c1	-1%	·	?	16%	0%
O=C(O)c1sc2cc(C(F)(F)F)cnc2c1-c1cccs1	-8%	6%	11µM*	-10%	2%
Cc1cccc(-n2ccnc2SCC(=O)Nc2nccs2)c1	15%	·	?	3.5µM*	?
COc1ccc(C(=O)c2cc3c(cc2[N+](=O)[O-])OCCO3)cc1	4%	·	-1%	1%	-1%
Cc1cc(C(=O)O)ccc1N=Cc1c(O)ccc2ccccc12	1%	·	0.76µM*	-4%	10%
O=C(N/N=C/c1cn(-c2ccccc2)nc1-c1cc2ccccc2o1)c1cccnc1	?	4µM*	2.1µM*	?	?
Cc1nc(NC(=O)c2ccccc2)nc2cc3c(cc12)OCO3	?	?	17µM*	?	?
O=C(/C=C\c1ccco1)c1ccc(NC(=O)c2ccco2)cc1	?	·	11µM*	?	?
N#Cc1c(NC(=O)CCC(=O)O)ccc2ccccc12	·	-4%[9.22 µM]	·	·	·
O=C(N/N=C/c1ccc(Cl)cc1Cl)c1cccc(N2CCCC2=O)c1	0%	·	6.7µM*	7%	13%
Cc1ccc(NC(=O)Nc2nnc(SCC(=O)N3CCC(C)CC3)s2)cc1	·	·	19µM*	·	·
COc1ccccc1NC(=O)COC(=O)c1cc2c(s1)CCC2	0%	·	8.5µM*	3%	-3%
Cc1cc(=O)[nH]c2nnc(-c3ccc(Cl)cc3)n12	?	·	3.4µM*	?	2.8µM*
O=C1/C(=C/c2ccc([N+](=O)[O-])cc2)Oc2cc(O)ccc21	0%	·	4.8µM*	-4%	23%
CCCCOc1ccc(NC(=O)CSc2ccc(C(=O)O)cn2)cc1	·	17%	?	·	·
O=c1/c(=C/c2ccc(O)cc2)sc2n1CCCN=2	?	·	9.5µM*	2.8µM*	1%
Cc1ccc(OCC(=O)Nc2ccc(F)cc2)cc1	?	19%	15µM*	-5%	-1%
COC(=O)c1ccc(NC(=O)c2cc(S(=O)(=O)N3CCc4ccccc43)cn2C)cc1	·	·	4%	·	·
O=C(NC1CCCCC1)c1cc(-c2ccc(F)cc2)on1	16%	·	-9%	3.2µM*	1.4µM*
COc1cc(/C=C/C(=O)c2ccc3c(c2)OCCO3)cc(OC)c1OC	-6%	·	?	-14%	-15%
O=C(Nc1ccc(N2CCOCC2)cc1N1CCOCC1)c1ccc(Cl)cc1	-11%	·	-2%	-1%	-1%
COC(=O)c1cc2oc3ccccc3c2n1CC(=O)Nc1cccc(SC)c1	·	-8%	-7%	·	·
CN(CC(=O)Nc1cccc(F)c1)C(=O)c1cn(-c2ccccc2)nc1-c1ccc(F)cc1	-4%	·	?	0%	-3%
COc1ccccc1N1CCN(C(=O)c2ccc3[nH]c(C)c(C)c3c2)CC1	?	·	2%	-25%	-29%
CC(C)(C)C(=O)Nc1nc(-c2ccc3c(c2)OCO3)cs1	2.3µM*	?	7.6µM*	2.8µM*	3.5µM*
Cc1cc(-n2c(C)cc(C(=O)COc3cccnc3[N+](=O)[O-])c2C)no1	3%	·	-7%	11%	6%
